ARNT-TACC3 inh: disruptors of human ARNT/TACC3 interaction | Q9Y6A5 | AlphaScreen His-ARNT PAS-B/GST-TACC3 binding, luminescence; TACC3 fragment carries E629A point mutation | inhibition, % at 9.99 µM | 390,000 tested, 0.66% active;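 active means mean inhibition of replicates at least 50% and at least half of replicates each reaching 50%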;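 further: 0% = complete ARNT plus TACC3 wells and 100% = ARNT alone without TACC3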
sPLA2-III inh: Blocks human group III sPLA2 activity. QFRET BODIPY PC-A2 liposome hydrolysis, fluorescence. inhibition, % at 12.2 µM. Q9NZ20. 370,000 tested, 0.56% active;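 active means inhibition above mean plus 3 SD of compounds lying within the high and low control bounds, cut at about 19% in these data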;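 further: 0% = median of test compound wells and 100% = no enzyme DMSO wells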
Neddyl block: inhibitors of human cullin neddylation | P61081+Q13564 | TR-FRET cullin neddylation, biochemical | inhibition, % at 25 µM | 360,000 tested, 0.58% active; in the data active means inhibition above about 36%
Target sequence (P61081 whole entry, looked up): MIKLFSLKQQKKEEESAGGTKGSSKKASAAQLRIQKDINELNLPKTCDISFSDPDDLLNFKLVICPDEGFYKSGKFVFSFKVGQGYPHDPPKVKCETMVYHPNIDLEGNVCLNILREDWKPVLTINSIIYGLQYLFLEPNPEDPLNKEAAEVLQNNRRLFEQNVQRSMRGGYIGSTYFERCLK
Target sequence (Q13564 whole entry, looked up): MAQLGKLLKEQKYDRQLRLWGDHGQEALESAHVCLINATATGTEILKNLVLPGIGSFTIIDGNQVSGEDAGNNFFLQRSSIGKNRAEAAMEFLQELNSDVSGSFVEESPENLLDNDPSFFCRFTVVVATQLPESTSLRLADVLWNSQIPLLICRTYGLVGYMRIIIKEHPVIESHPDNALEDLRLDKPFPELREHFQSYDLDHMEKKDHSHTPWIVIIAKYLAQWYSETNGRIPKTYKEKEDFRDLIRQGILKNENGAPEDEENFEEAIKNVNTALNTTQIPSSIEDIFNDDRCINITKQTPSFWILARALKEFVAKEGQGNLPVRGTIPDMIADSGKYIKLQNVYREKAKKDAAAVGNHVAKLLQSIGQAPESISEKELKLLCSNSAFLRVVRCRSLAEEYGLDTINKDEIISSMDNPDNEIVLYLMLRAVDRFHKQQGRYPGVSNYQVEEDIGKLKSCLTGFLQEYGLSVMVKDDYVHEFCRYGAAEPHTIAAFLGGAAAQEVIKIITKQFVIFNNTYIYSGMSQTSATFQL
NadD block: NadD (S. aureus) enzyme inhibition | purified NadD enzyme, colorimetric absorbance read-out | inhibition, % at 20 µM | 360,000 tested, 0.78% active | AID 602399; in the data active means inhibition above about 26%
DAGLB inh: diacylglycerol lipase beta (human) inhibition | Q8NCG7 | HEK293T DAGLB membrane lysate, EnzChek fluorogenic substrate | inhibition, % at 5.17 µM | 340,000 tested, 0.059% active; in the data active means inhibition above about 34%;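 further: 0% = enzyme with vehicle and 100% = wells lacking enzyme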
NadD conf: NadD (S. aureus) inhibition, single concentration confirmation. shares compounds with NadD block. purified S. aureus NadD, colorimetric enzyme assay. inhibition, % at 20 µM. 2,000 tested, 13% active; in the data active means inhibition mostly above about 42%, no sharp cut-off; inactive means mostly below about 42%
Numbers without * were called inactive; . = no result shown. Shown are actives, neighbours in structure and some others; about 2% of the full set was active somewhere.

SMILES	ARNT-TACC3 inh	sPLA2-III inh	Neddyl block	NadD block	DAGLB inh	NadD conf
O=S(=O)(Nc1cccc(-c2cn3cccnc3n2)c1)c1ccc(-c2ccccc2)cc1	18	-49	.	40*	-2	41
CO[C@@H]1CN(C)C(=O)c2cc(NC(=O)NC(C)C)ccc2OC[C@H](C)N(C(=O)CC2CC2)C[C@@H]1C	1	.	.	.	.	.
Cc1nn(-c2ccccc2)c(N2CCCC2)c1/C=N/Nc1ccc(S(=O)(=O)Nc2ccccc2)cc1[N+](=O)[O-]	-1	4	-20	47*	7	22
CC(C)(C)S(=O)N1Cc2cc(C(=O)NCc3ccc(Oc4ccccc4)cc3)nc(-c3cccc(-c4cc5ccccc5o4)c3)c2[C@H]1CCO (some centres not stated)	.	12	10	35*	.	23
CCO[C@@H]1OC(C(=O)Nc2ccccc2)=C[C@H](c2cn(C(C)=O)c3ccccc23)[C@H]1CCCO	21	.	.	.	.	.
O=C1O[C@H]([C@@H](O)CO)C(O)=C1O	-19	3	5	35*	3	2
COc1ccc(-c2nc(=S)c3c([nH]2)Oc2ccc(C)cc2C3)cc1O	1	-9	1	30*	1	11
O=C1CC(/C=C/c2ccc([N+](=O)[O-])cc2)=Nc2ccccc2N1	-13	-4	-10	36*	13	2
Cc1ccc(S(=O)(=O)Nc2cccc3c2O[C@H](CN(C)S(=O)(=O)c2ccccc2)[C@@H](C)CN([C@H](C)CO)C3=O)cc1	-4	.	.	.	.	.
CCCn1c(C(C)Nc2nc(-c3ccc(C)cc3)cs2)nc2cc(Cl)c(Cl)cc21 (configuration not stated)	-3	-11	-7	17	-2	.
Cc1c(Cl)ccc2c(C(=O)Nc3cc(C(C)(C)C)on3)cc(-c3ccccn3)nc12	-4	0	-52	34*	-2	11
N#CC/C(N)=N/Nc1nc2ccccc2nc1Cc1ccccc1	30	-9	18	34*	4	12
CCOC(=O)C1=C(C)NC(C)=C(C(=O)OCC)C1/C=C/c1ccccc1OC	.	-3	.	-5	-6	.
Cc1ccc2nc(/N=C(\N)NC(=O)N3c4ccccc4Sc4ccccc43)nc(C)c2c1	-4	6	-40	31*	1	6
Cc1ccc(S(=O)(=O)N[C@H]2C=C[C@@H](CC(=O)NCCN3CCCCC3)O[C@@H]2CO)cc1	-1	.	.	.	.	.
CCOc1c(Cl)cc(CNc2ccc(N3CCCC3)cc2)cc1OC	35	2	18	33*	11	2
O=C(Nn1cnnc1)c1ccc([N+](=O)[O-])cc1Cl	-4	21*	17	1	-1	.
O=C1CC(=C2c3ccccc3-c3ccccc32)C(=O)N1CCCCN1CCN(c2ccccc2)CC1	0	.	-3	48*	27	30
COc1ccc2nc3c(c(-c4ccccc4)c2c1)CCC3	0	0	22	-4	-3	.
COCC(=O)Nc1nc2n(n1)C(c1ccc(OC)cc1)CC(c1ccc(OC)cc1)N2 (configuration not stated)	0	5	2	-5	-2	.
O=C(N/C(=C/c1ccccc1)C(=O)N1CCCCC1)c1ccccc1	-5	1	-5	1	2	.
O=C1/C(=C2\C(=O)N(Cc3ccc(F)cc3)c3ccccc32)SC(=S)N1CCS(=O)(=O)O	-6	-15	-5	15	7	.
Oc1ccc(C[C@H]2CNC(=S)N2C[C@H]2CCCN2C[C@H](Cc2ccccc2)N2C[C@H](Cc3ccc(O)cc3)N(CC3CCCCCC3)C2=S)cc1	.	8	-4	43*	.	14

Source: PubChem
